Read-out in test [1]: Tissue plasminogen activator (tPA), PLAT (gene 5327)
The test can be described thus: BSK_BE3C_tPA: BioMAP Diversity Plus: BE3C Assay for Tissue plasminogen activator (tPA) Biomarker Activity (AID 2283041).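 As to outcome: tPA level quantified by ELISA one day after compound addition.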 To be noted: primary human bronchial epithelial cells; actives raise or lower the signal. The method, boiled down:
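Human primary bronchial epithelial cells were dosed with chemical and tPA biomarker levels measured by ELISA 24 hours later. Activity was fitted bidirectionally against DMSO as negative control and baseline.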

Read-out in test [2]: Interleukin-8 (IL8), CXCL8 (gene 3576)
As to the kind of experiment: BSK_CASM3C_IL8: BioMAP Diversity Plus: CASM3C Assay for Interleukin-8 (IL8) Biomarker Activity (AID 2283042).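 Also: IL-8 protein level quantified by ELISA.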 To be noted: primary human coronary artery smooth muscle cells; actives raise or lower the signal.

Read-out in test [3]: Human Leukocyte Antigen - DR isotype (HLADR), HLA-DRA (gene 3122)
As to the kind of experiment: BSK_CASM3C_HLADR: BioMAP Diversity Plus: CASM3C Assay for Human Leukocyte Antigen - DR isotype (HLADR) Biomarker Activity (AID 2283043).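 Also: cell-surface HLA-DR protein level quantified by ELISA.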 The note with it: primary human coronary artery smooth muscle cells; actives raise or lower the signal.

Read-out in test [4]: Macrophage colony-stimulating factor (MCSF), CSF1 (gene 1435)
As to the kind of experiment: BSK_CASM3C_MCSF: BioMAP Diversity Plus: CASM3C Assay for Macrophage colony-stimulating factor (MCSF) Biomarker Activity (AID 2283044).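 Also: M-CSF protein amount quantified by ELISA after 24 h exposure.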 To be noted: primary human coronary artery smooth muscle cells; actives raise or lower the signal.

Read-out in test [5]: Low-density lipoprotein receptor (LDLR), LDLR (gene 3949)
As to the kind of experiment: BSK_CASM3C_LDLR: BioMAP Diversity Plus: CASM3C Assay for Low-density lipoprotein receptor (LDLR) Biomarker Activity (AID 2283045).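 Also: LDLR protein level on the cell surface quantified by ELISA.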 The note with it: primary human coronary artery smooth muscle cells; actives raise or lower the signal.

Read-out in test [6]: Monocyte Chemoattractant Protein-1 (MCP1), CCL2 (gene 6347)
The test can be described thus: BSK_CASM3C_MCP1: BioMAP Diversity Plus: CASM3C Assay for Monocyte Chemoattractant Protein-1 (MCP1) Biomarker Activity (AID 2283046).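 Also: MCP-1 level quantified by ELISA 24 h after dosing.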 To be noted: primary human coronary artery smooth muscle cells; actives raise or lower the signal.

A short description of test [7]: BSK_CASM3C_Proliferation: Cell Proliferation Assessment in the BioMAP Diversity Plus: CASM3C Assay (AID 2283047).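 Also: sulforhodamine B total protein stain as relative cell number at 560 nm; sub-confluent cells exposed 48 h before staining; fitted both ways against DMSO so gain or loss of cell number.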 To be noted: primary human coronary artery smooth muscle cells.
Read-out in test [8]: Monokine induced gamma interferon (MIG), CXCL9 (gene 4283)
The test can be described thus: BSK_CASM3C_MIG: BioMAP Diversity Plus: CASM3C Assay for Monokine induced gamma interferon (MIG) Biomarker Activity (AID 2283048).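 Also: MIG protein level measured by ELISA.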 To be noted: primary human coronary artery smooth muscle cells; actives raise or lower the signal.

Read-out in test [9]: serum amyloid A (SAA), SAA1 (gene 6288)
The test can be described thus: BSK_CASM3C_SAA: BioMAP Diversity Plus: CASM3C Assay for serum amyloid A (SAA) Biomarker Activity (AID 2283049).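 Also: SAA protein level quantified by ELISA.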 The note with it: primary human coronary artery smooth muscle cells; actives raise or lower the signal.

A short description of test [10]: BSK_CASM3C_SRB: Viability Assessment in the BioMAP Diversity Plus: CASM3C Assay (AID 2283050).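 Also: total protein by SRB staining as cytotoxicity measure in parallel cultures.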 To be noted: primary human coronary artery smooth muscle cells.
Read-out in test [11]: Thrombomodulin, THBD (gene 7056)
The test can be described thus: BSK_CASM3C_Thrombomodulin: BioMAP Diversity Plus: CASM3C Assay for Thrombomodulin Biomarker Activity (AID 2283051).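 Also: thrombomodulin protein level measured by ELISA 24 h after dosing.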 The note with it: primary human coronary artery smooth muscle cells; actives raise or lower the signal.

Read-out in test [12]: Tissue Factor, F3 (gene 2152)
As to the kind of experiment: BSK_CASM3C_TissueFactor: BioMAP Diversity Plus: CASM3C Assay for Tissue Factor Biomarker Activity (AID 2283052).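 Also: cell surface tissue factor protein level read by ELISA.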 The note with it: primary human coronary artery smooth muscle cells; actives raise or lower the signal.

Read-out in test [13]: Interferon-gamma inducible Protein 10 (IP10), CXCL10 (gene 3627)
The test can be described thus: BSK_hDFCGF_IP10: BioMAP Diversity Plus: hDFCGF Assay for Interferon-gamma inducible Protein 10 (IP10) Biomarker Activity (AID 2283053). The note with it: primary human foreskin fibroblasts; actives raise or lower the signal. The method, boiled down: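 Human foreskin fibroblast primary cells (hDFCGF system) were dosed with chemical and assayed at 24 h; IP-10 measured by ELISA. Activity fitted bidirectionally relative to DMSO negative control as baseline.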

Read-out in test [14]: Urokinase-type plasminogen activator receptor (uPAR), PLAUR (gene 5329)
The test can be described thus: BSK_CASM3C_uPAR: BioMAP Diversity Plus: CASM3C Assay for Urokinase-type plasminogen activator receptor (uPAR) Biomarker Activity (AID 2283054).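 Also: cell-surface uPAR protein level quantified by ELISA.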 The note with it: primary human coronary artery smooth muscle cells; actives raise or lower the signal.

Read-out in test [15]: Vascular cell adhesion molecule 1 (VCAM1), VCAM1 (gene 7412)
As to the kind of experiment: BSK_CASM3C_VCAM1: BioMAP Diversity Plus: CASM3C Assay for Vascular cell adhesion molecule 1 (VCAM1) Biomarker Activity (AID 2283055).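 Also: VCAM-1 protein level quantified by ELISA on the cells.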 To be noted: primary human coronary artery smooth muscle cells; actives raise or lower the signal.

Read-out in test [16]: Collagen III, COL3A1 (gene 1281)
The test can be described thus: BSK_hDFCGF_CollagenIII: BioMAP Diversity Plus: hDFCGF Assay for Collagen III Biomarker Activity (AID 2283056). The note with it: primary human foreskin fibroblasts; actives raise or lower the signal. The method, boiled down: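 Response relative to DMSO, fitted in both directions, reflects ELISA-measured collagen III in human primary skin fibroblasts 24 h after compound addition.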

Read-out in test [17]: Epidermal growth factor receptor (EGFR), EGFR (gene 1956)
The test can be described thus: BSK_hDFCGF_EGFR: BioMAP Diversity Plus: hDFCGF Assay for Epidermal growth factor receptor (EGFR) Biomarker Activity (AID 2283057). To be noted: primary human foreskin fibroblasts; actives raise or lower the signal. The procedure, abridged: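 Primary human foreskin fibroblasts were exposed to compound for 24 h, after which cell-surface EGFR was quantified by ELISA. Activity was fitted bidirectionally against the DMSO negative control as baseline.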

Read-out in test [18]: Interleukin-8 (IL8), CXCL8 (gene 3576)
The test can be described thus: BSK_hDFCGF_IL8: BioMAP Diversity Plus: hDFCGF Assay for Interleukin-8 (IL8) Biomarker Activity (AID 2283058). To be noted: primary human foreskin fibroblasts; actives raise or lower the signal. The procedure, abridged:
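Fibroblast monolayers (human foreskin, hDFCGF) received test chemical for 24 h before ELISA detection of IL-8; either increases or decreases relative to DMSO count as activity.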

The nature of test [19]: BSK_hDFCGF_Proliferation: Cell Proliferation Assessment in the BioMAP Diversity Plus: hDFCGF Assay (AID 2283059).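 Also: curves fitted for both rise and fall of signal versus DMSO baseline.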 To be noted: primary human foreskin fibroblasts. The procedure, abridged: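 Total protein read at 560 nm after 0.1% SRB staining of TCA-fixed human skin fibroblasts, […]. Activity is fitted in both directions relative to DMSO as baseline.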

Read-out in test [20]: Macrophage colony-stimulating factor (MCSF), CSF1 (gene 1435)
The test can be described thus: BSK_hDFCGF_MCSF: BioMAP Diversity Plus: hDFCGF Assay for Macrophage colony-stimulating factor (MCSF) Biomarker Activity (AID 2283060). To be noted: primary human foreskin fibroblasts; actives raise or lower the signal. The method, boiled down: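 fibroblasts (human foreskin, primary), 24 h post-dose; M-CSF by ELISA; bidirectional fit, DMSO = baseline.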

Drawing on PubChem BioAssay (EPA / NIEHS), this text covers AC50 and outcome for 6 molecules.

Activity calls are given as the source filed them. The calls were made as follows: active = hit-call score of the fitted dose curve at least 0.9, where 1 is the maximum; inactive = score below 0.9.

As to `CCC(C)c1cc([N+](=O)[O-])cc([N+](=O)[O-])c1O` (stereo not given), the half-maximal activity concentration (AC50) – broadly, the concentration giving half of the maximal activity seen – was 1.28 µM (active) in [1]; 14.6 µM (active) in test [3]; 33.7 µM (active) in test [7]; 30.2 µM (active) in [10]; 31.3 µM (active) in test [14]; 3.85 µM (active) in test [19]. For the same molecule, in [20], the AC50 was 4.2 µM (active). The result in [2], in test [4], in test [5], in test [6], in test [8] and in [9] was inactive. Further, the outcome in test [11], in test [12], in [13], in [15], in [16] and in [17] was inactive. In addition, the outcome in test [18] was inactive.

For the molecule `O=NN(c1ccccc1)c1ccccc1`, the result in [1], in test [2], in test [3], in test [4], in test [5] and in test [6] was inactive. Besides, the outcome in test [7], in test [8], in [9], in test [10], in test [12] and in test [13] was inactive. The outcome in [14], in test [15], in test [16], in test [17], in test [18] and in test [19] was inactive. For the same molecule, the outcome in test [20] was inactive. For the same molecule, the AC50 in [11] was 4.46 µM (active).

Take `Sc1ccccc1`: the result in [1], in test [2], in test [3], in test [4], in test [5] and in test [6] was inactive. Also, the outcome in test [7], in test [8], in test [9], in test [10], in test [11] and in test [12] was inactive. Besides, the result in [13], in test [14], in [15], in [16], in [17] and in test [18] was inactive. Moreover, the outcome in test [19] and in test [20] was inactive.

Consider `O=C(N[C@H]1CN2CCC1CC2)c1cc2ccoc2cn1`, for which the result in test [1], in test [2], in test [3], in [4], in test [5] and in [6] was inactive. The outcome in test [7], in test [8], in test [9], in [10], in test [11] and in test [12] was inactive. Also, the result in test [13], in test [14], in test [15], in [16], in test [17] and in test [18] was inactive. Further, the result in [19] and in test [20] was inactive.

With `CCCCCCCCCc1ccc(O)cc1`, the half-maximal activity concentration (AC50) in test [1] was 7.58 µM (active); in [2], 33 µM (active); in test [3], 31.4 µM (active); in test [4] it was 34.6 µM (active); in test [5] it was 29.3 µM (active); in test [6], 31.8 µM (active). Besides, the half-maximal activity concentration (AC50) in test [7] is 16 µM (active); in test [8], 36.1 µM (active); in test [9], 29.8 µM (active); in test [10], 34.1 µM (active); in test [11] it was 37.8 µM (active); in [12] it was 28.7 µM (active). For the same molecule, the AC50 in test [13] was 14.1 µM (active); in [14] it was 38.2 µM (active); in test [15] it was 33.6 µM (active); in test [16], 9.87 µM (active); in [18], 17.2 µM (active); in test [19], 5.93 µM (active). The AC50 in test [20] is 13.6 µM (active). Also, the result in test [17] was inactive.

As to `CC(C)C(=O)OCC(C)(C)C(OC(=O)C(C)C)C(C)C` (stereo not given), the outcome in [1], in test [2], in [3], in test [4], in [5] and in [6] was inactive. The result in test [7], in [8], in test [9], in test [10], in [11] and in test [12] was inactive. Also, the outcome in test [13], in test [14], in [15], in test [16], in [17] and in test [18] was inactive. Moreover, the result in [20] was inactive. Also, the half-maximal activity concentration (AC50) in [19] was 34.4 µM (active).
